Measured values as given in PubChem BioAssay AID1259422 (The Scripps Research Institute Molecular Screening Center, 2018).
“And” between values parts separate entries of the source, which are not always exact repeats. Identical values can stand only once. In all, about 640,000 compounds went through this assay and about 9,300 (1.5%) were called active. For the sample, actives were picked, then their nearest neighbours and some compounds at random. Values without a mark were called inactive. Rule as the data show it: active = inhibition above about 32%; inactive = the rest.

assay: TEAD-YAP interaction inhibition, primary screen, TEAD-YAP interaction inhibitor project, luminescence, HEK-TIYL cells (AID 1259422); conditions: TEAD-Gal4/YAP UAS-luciferase luminescence, at 9.12 µM, active compounds read high;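 also: 0% = median of test compound wells and 100% = reference inhibitor wells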

Q: Which inhibition does the source give for `COc1cccc(/C=N/Nc2nc(=O)[nH]nc2C)c1OC` here?
A: -7.82%

Q: With `CCc1ccccc1NC(=O)c1cc2ccccc2oc1=O` as the compound, how does the inhibition read?
A: -2.07%

Q: Which inhibition does the source give for `COC(=O)CCCC(=O)N1CCOCCOCCN(C(=O)CCCC(=O)OC)CCOCCOCC1` here?
A: 7.88%

Q: With `CC(C)(C)c1ccc(NC(=O)CSc2cccc[n+]2[O-])cc1` as the compound, how does the inhibition read?
A: -49.2%

Q: Which inhibition does the source give for `CCOC(=O)COc1ccc2cc(-c3nc4ccccc4s3)c(=O)oc2c1` here?
A: -4.53%

Q: With `COc1ccc(-c2cn3ccc(C)cc3n2)cc1F` as the compound, how does the inhibition read?
A: 78.7% (active)

Q: With `CCCCn1c(CNC(=O)c2cccc(OC)c2)nnc1SCC(=O)Nc1sc2c(c1C(=O)OCC)CCCC2` as the compound, how does the inhibition read?
A: 1.81%

Q: For `Cc1ccc(-n2ncc3c(NCc4ccco4)ncnc32)cc1`, which inhibition is on record?
A: -76.8%

Q: Which inhibition does the source give for `Cc1ccc2nc3[nH]c4ccccc4c3nc2c1` here?
A: 35% (active)

Q: For `COc1ccc(OC)c(C(=O)COc2ccc(Br)cc2C#N)c1`, which inhibition is on record?
A: 52.8% (active)

Q: With `CC(=O)N1c2ccccc2N=C(c2ccc(C)cc2)CC1c1ccc([N+](=O)[O-])cc1` (stereo unspecified) as the compound, how does the inhibition read?
A: 2.03%

Q: With `COC(=O)c1sc(NC(=O)C2CCCCC2)c(C#N)c1C` as the compound, how does the inhibition read?
A: 1.29%

Q: Which inhibition does the source give for `COc1ccc(CNCc2c(C(=O)O)[nH]c3ccccc23)cc1` here?
A: -5.51%

Q: With `COc1cc(Nc2nc(-c3ccc(OC)c(OC)c3)nc3ccccc23)cc(OC)c1` as the compound, how does the inhibition read?
A: 43% (active)

Q: Which inhibition does the source give for `COc1ccc(/C=N/NC(=O)CN(C)c2ccccc2)cc1OC` here?
A: -17.2%

Q: Which inhibition does the source give for `O=C(NCc1nc(-c2ccccc2)no1)c1ccccc1I` here?
A: 7.97%

Q: For `CCCCNC(=O)C(=O)NCC1COc2ccccc2O1` (stereo unspecified), which inhibition is on record?
A: -0.58%

Q: Which inhibition does the source give for `Fc1cccc(Cn2nnc(-c3ccc4c(c3)OCO4)n2)c1` here?
A: -36.6%

Q: For `COc1ccccc1N1CCN(S(=O)(=O)c2cc(C)ccc2OC)CC1`, which inhibition is on record?
A: -9.44%

Q: For `C=CCN(CC=C)C(=O)CSc1nnc2c3ccccc3n(C)c2n1`, which inhibition is on record?
A: -18.1%

Q: With `O=C(NN1CC(C(=O)OCc2ccc([N+](=O)[O-])cc2)CC1=O)c1ccccc1` (stereo unspecified) as the compound, how does the inhibition read?
A: 5.91%

Q: With `O=C(Nc1cccc2ncccc12)c1sc2ccccc2c1Cl` as the compound, how does the inhibition read?
A: -3.37%

Q: Which inhibition does the source give for `CCOC(=O)c1ccc(Nc2c(-c3ccccc3)c(=O)c2=O)cc1` here?
A: -7.89%

Q: Which inhibition does the source give for `Cc1csc(NC(=O)/C=C/c2ccc(F)cc2)n1` here?
A: -40.2%

Q: Which inhibition does the source give for `CCCn1c(SCC(=O)N2CCc3ccccc32)nnc1-c1ccncc1` here?
A: -1.7%

Q: For `Nc1nc(=O)n(C2OC(CO)C(O)C2O)cc1Br` (stereo unspecified), which inhibition is on record?
A: 5.2%

Q: Which inhibition does the source give for `CCOc1ccc(-n2cc(-c3ccccc3)c3c(N4CCCC(C)C4)ncnc32)cc1` (stereo unspecified) here?
A: -7.09%

Q: With `COc1ccc(NC(=O)c2sc3nc(-c4cccc([N+](=O)[O-])c4)cn3c2C)cc1` as the compound, how does the inhibition read?
A: 4.9%

Q: For `CS(=O)(=O)c1ccc(NCc2ccco2)cc1`, which inhibition is on record?
A: -0.14%

Q: With `Oc1ccccc1-c1nc2cnccn2c1NCc1ccccc1` as the compound, how does the inhibition read?
A: -6.9%

Q: Which inhibition does the source give for `O=C(N/N=C/c1cc(Br)ccc1O)c1cc(-c2cccs2)[nH]n1` here?
A: 65.8% (active)

Q: With `CCOC(=O)c1ccc(NC(=O)c2ccc(S(=O)(=O)N3CCN(C(=O)OCC)CC3)cc2)cc1` as the compound, how does the inhibition read?
A: -0.65%

Q: For `c1cc(-c2cncc(N3CCOCC3)c2)nc(Nc2ccc3c(c2)OCO3)n1`, which inhibition is on record?
A: 36.5% (active)

Q: With `CCOC(=O)c1c(C)[nH]c(C(=O)OCC(=O)Nc2ccccc2C(C)(C)C)c1C` as the compound, how does the inhibition read?
A: 7.06%

Q: For `COc1ccc2nc(N3CCC(NCc4cccc(F)c4F)CC3)nc(C)c2c1`, which inhibition is on record?
A: 5.35%

Q: With `Cc1cc(C)n(CCc2nc3c4ccccc4n(CC(N)=O)c(=O)n3n2)n1` as the compound, how does the inhibition read?
A: 4.04%

Q: With `CCCCCCCCCc1ccc(OCCOCCOCCOCCOCCOCCOCCOCCOCCO)cc1` as the compound, how does the inhibition read?
A: 34.7% (active)

Q: With `COc1ccccc1C1C(C(=O)N2CCCCC2)=C(C)Nc2nc3ccccc3n21` (stereo unspecified) as the compound, how does the inhibition read?
A: 1.41%

Q: Which inhibition does the source give for `Cc1ccnc(NC(=O)Cc2ccc(Cl)cc2)n1` here?
A: 0.25%

Q: For `c1ccc(Nc2nc(Nc3ncccn3)nc3c2ncn3-c2ccccc2)cc1`, which inhibition is on record?
A: -25.3%

Q: For `COCCNc1nc(-c2ccc(C)cc2)ccc1C(=O)N1CCN(C)CC1`, which inhibition is on record?
A: -12%

Q: For `NC(=O)CN(c1cc(C(F)(F)F)ccc1Cl)S(=O)(=O)c1ccccc1`, which inhibition is on record?
A: -1.66%

Q: Which inhibition does the source give for `CSc1ncc(Cl)c(C(=O)N2CCN(c3cccc(Cl)c3)CC2)n1` here?
A: 39% (active)

Q: Which inhibition does the source give for `N#Cc1c(NC(=O)CSc2ccc([N+](=O)[O-])cn2)sc2c1CCCC2` here?
A: -0.26%

Q: Which inhibition does the source give for `CCOc1ccccc1OCC(=O)Nc1ccc(C(=O)O)cc1` here?
A: 4.66%

Q: For `Cc1cccc(NC(=O)CC(C)(C)C)n1`, which inhibition is on record?
A: -13.5%

Q: Which inhibition does the source give for `CCCCOc1ccc(-c2[nH]nc3c2C2(C(=O)Nc4ccc(C)c(Br)c42)C(C#N)=C(N)O3)cc1` (stereo unspecified) here?
A: 3.07%

Q: With `COc1ccc(N2CCN(C(CNC(=O)c3cccs3)c3ccc4c(c3)OCO4)CC2)cc1` (stereo unspecified) as the compound, how does the inhibition read?
A: -22.3%

Q: With `COc1ccc(-c2nc3c(C#N)c(CC#N)nn3cc2C)cc1F` as the compound, how does the inhibition read?
A: 7.27%

Q: With `CCNC(=O)C1CCN(c2nc(C)cc(C)n2)CC1` as the compound, how does the inhibition read?
A: -5.09%

Q: With `COc1ccc(C2/C(=C(\O)c3ccc(C)cc3)C(=O)C(=O)N2c2c(C)n(C)n(-c3ccccc3)c2=O)cc1` (stereo unspecified) as the compound, how does the inhibition read?
A: -7.88%

Q: Which inhibition does the source give for `Cn1c(SCC(=O)c2ccc3c(c2)OCO3)nnc1-c1cccs1` here?
A: -1.64%

Q: Which inhibition does the source give for `CCN(CC)CCCNC(=O)c1ccc(Cn2c(=S)[nH]c3cc4c(cc3c2=O)OCO4)cc1` here?
A: -11.4%

Q: With `Cc1nc2ccccn2c1C(=O)NCc1nc(-c2ccccc2)no1` as the compound, how does the inhibition read?
A: 36.5% (active)

Q: Which inhibition does the source give for `CC(C)Cn1c(-c2ccccc2)c[nH]c1=S` here?
A: 4.66%

Q: With `Cc1ccccc1-n1c(C)cc(/C=C2\NC(=O)NC2=O)c1C` as the compound, how does the inhibition read?
A: 57.4% (active)

Q: With `CC(NC(=O)CSCc1ccccc1Cl)c1ccccc1` (stereo unspecified) as the compound, how does the inhibition read?
A: -4.44%

Q: With `Cc1cncn(CC(=O)NCCc2csc(-c3ccccc3)n2)c1=O` as the compound, how does the inhibition read?
A: -3.04%

Q: For `COCCNc1cc(-c2ccc(F)cc2)nc(C)n1`, which inhibition is on record?
A: -31.9%

Q: With `Cc1ccc(NC(=O)CN2CCN(c3cccc(Cl)c3)CC2)cc1` as the compound, how does the inhibition read?
A: 5.46%

Q: With `O=C(c1ccc(Nc2nccc(-c3ccc4c(=O)[nH]c(C5CC5)nc4c3)n2)cc1)N1CCCC1` as the compound, how does the inhibition read?
A: -6.26%

Q: With `CC1=C(C#N)C(c2ccccc2Br)C2=C(CC(c3ccccc3)CC2=O)N1` (stereo unspecified) as the compound, how does the inhibition read?
A: 37.1% (active)

Q: With `Cc1cccc(N(CC(=O)Nc2ccc(-c3nc4ccc(C)cc4s3)cc2)S(C)(=O)=O)c1` as the compound, how does the inhibition read?
A: 8.01%

Q: For `O=C(c1cc(-c2ccccc2Cl)on1)N1CCCCC1`, which inhibition is on record?
A: 0.6%

Q: With `c1ccc(OCCn2ncc3c(N4CCCC4)ncnc32)cc1` as the compound, how does the inhibition read?
A: 81% (active)

Q: Which inhibition does the source give for `Cc1nc(N2CCN(c3ccccn3)CC2)c2c(C)c(C(=O)N3CCN(Cc4ccc5c(c4)OCO5)CC3)sc2n1` here?
A: 36.8% (active)

Q: With `Cc1cccc(C(=O)Oc2ccc(/C=C3/SC(=Nc4ccccc4Cl)NC3=O)cc2)c1` as the compound, how does the inhibition read?
A: 0.81%

Q: Which inhibition does the source give for `O=C(NC1(c2ccc3c(c2)OCO3)CCCC1)c1cscn1` here?
A: 5.97%

Q: With `C=CCn1c(NCCCN(C)C)cc(=O)n(C)c1=O` as the compound, how does the inhibition read?
A: 1.12%

Q: With `CCOC(=O)c1c(NC(=O)c2cc(OC)c(OC)c(OC)c2)sc(C(=O)N2CCCC2)c1C` as the compound, how does the inhibition read?
A: -7.23%

Q: With `COc1cc(Nc2nc(NCc3cccnc3)c3ncn(-c4ccsc4)c3n2)cc(OC)c1OC` as the compound, how does the inhibition read?
A: 30.7%

Q: With `O=C1CCC(=O)N1c1ccc(-c2nc3scc(-c4cccs4)c3c(=O)o2)cc1` as the compound, how does the inhibition read?
A: -7.68%

Q: For `CCOC(=O)c1ccc2c(c1)C(=O)N(c1ccc3ccccc3c1)C2=O`, which inhibition is on record?
A: -2.85%

Q: With `Cc1cc2c(N(C)C3CCCCC3)ncnc2s1` as the compound, how does the inhibition read?
A: -14.3%

Q: Which inhibition does the source give for `Cc1ccc(C)c(C(=O)Nc2ccc3c(c2)N(S(=O)(=O)c2ccc(F)cc2)CCC3)c1` here?
A: -2.68%

Q: For `CCOc1ccccc1-c1noc(-c2cccs2)n1`, which inhibition is on record?
A: -16.8%

Q: With `CC(C)n1cnc2c(NC3CCN(Cc4ccccc4)CC3)nc(NC3CCN(Cc4ccccc4)CC3)nc21` as the compound, how does the inhibition read?
A: 23.1%

Q: With `CCCn1c(-c2ccc(S(=O)(=O)N(C)C)cc2)csc1=Nc1ccccc1` as the compound, how does the inhibition read?
A: 35.3% (active)

Q: For `NC(=S)N/N=C/c1c(Sc2ccccn2)nc2ccccn2c1=O`, which inhibition is on record?
A: -6.3%

Q: Which inhibition does the source give for `O=C(c1cc(COc2ccc3ncccc3c2)on1)N1C[C@@H]2CCC[C@H]1C2` here?
A: 32.6% (active)

Q: For `O=C(O)CC1SC(=Nc2ccccc2)NC1=O` (stereo unspecified), which inhibition is on record?
A: 4.55%

Q: For `CC1CCN(C2=C(NC3CCCC3)C(=O)c3ccccc3C2=O)CC1`, which inhibition is on record?
A: 51.5% (active)

Q: Which inhibition does the source give for `CC1CN(Cc2cccc3ncccc23)Cc2ccccc2O1` (stereo unspecified) here?
A: -3.29%

Q: For `COc1ccc(NC(=O)CCCc2nc(-c3ccc(OC)c(OC)c3)no2)cc1`, which inhibition is on record?
A: 1.43%

Q: For `O=C(NC1CCCC1)c1ccc(N2CCC(NCCc3ccco3)CC2)cc1`, which inhibition is on record?
A: -1.18%

Q: For `Nc1nc(NCCCN2CCCC2=O)cc(Nc2ccccc2)n1`, which inhibition is on record?
A: -3.84% and 0.61%

Q: For `CC(=O)Nc1ccc(NC(=O)c2cc3nc(C)ccc3o2)cc1`, which inhibition is on record?
A: 6.06%

Q: With `Cc1cc(Nc2ccccc2Cl)n2nc(C)nc2n1` as the compound, how does the inhibition read?
A: -1.89%

Q: For `CC(=O)Nc1ccc(Nc2nc(Nc3ccncn3)nc3c2ncn3-c2ccsc2)cc1`, which inhibition is on record?
A: 6.4%

Q: With `CC[N+]1=C(C)C(C)(C)c2cc(-c3ccccc3)ccc21` as the compound, how does the inhibition read?
A: 25.8%

Q: For `O=C(Cn1cnc2ccccc2c1=O)NCc1ccccc1`, which inhibition is on record?
A: 2.51%
